ELG1 DNA repair: ELG1-dependent DNA repair inhibition. HEK293T ELG1-luciferase reporter, luminescence, 16 h; DNA damage induced by 5-fluorouridine. hit rate 2.3% among 330,000. Potency, µM (highest dose often 46.1 µM), for the others: at the highest dose activity change, negative = inhibition, most hits filed as inhibitors; note: potency is the fitted concentration of half-maximal effect; nearly all actives have a fitted effect of over 55% in size
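Cells (2,000 per well) received 5-fluorouridine plus test compound or DMSO and were incubated 16 hr at 37 °C, 5% CO2. Luciferase activity was read by luminescence 30 min after ONE-Glo addition; signal suppression marked inhibition of damage-induced ELG1 function.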
TDP1 cell CPT: growth inhibition of DT40 Tdp1-/-;hTDP1 cells with camptothecin (screen for TDP1 inhibitors) | AID 686979 | Potency, µM (doses to about 46.2 µM), without a hit: top-dose activity change, negative = growth inhibition, most hits filed as inhibitors | chicken DT40 Tdp1-/-;hTDP1 cells + 20 nM CPT, ATP luminescence, 48 h | hit rate 12% among 420,000; note: potency is the fitted concentration of half-maximal effect; nearly all actives have a fitted effect of over 55% in size
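Chicken DT40 Tdp1-/- cells complemented with human TDP1, 400 cells/well, exposed to compounds plus 20 nM camptothecin for at least 48 h at 37 C; viability read as ATP content by CellTiter-Glo luminescence.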
DT40 TDP1 no CPT: qHTS for Inhibitors of human tyrosyl-DNA phosphodiesterase 1 (TDP1): qHTS in cells in absence of CPT; DT40 Tdp1-/- hTDP1 cells, no CPT, ATP luminescence, 48 h; Potency, µM (doses to about 46.2 µM), for inactives: top-dose activity change, negative = growth inhibition, usual class: inhibitors; hit rate 15% among 420,000; note: potency is the fitted concentration of half-maximal effect; nearly all actives have a fitted effect of over 55% in size
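Compound effects on proliferation are scored in DT40 Tdp1-/-;hTDP1 cells in the absence of CPT. ATP levels (CellTiter-Glo luminescence) are recorded after a ≥48 hr, 37 °C incubation.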
IL-1B inflam inh: inhibitors of inflammasome signaling (IL-1 beta secretion) | hit rate 4.7% among 360,000 | THP-1 LPS/ATP IL-1B secretion, AlphaLISA, 16 h; stronger effect = lower value | activity change, % at 57.5 µM; in the data active = activity change below about -50%; inconclusive = mostly about -30% to -49%
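THP-1 cells pretreated 1 hr with compounds (up to 57.5 uM final), then stimulated with LPS (250 ng/mL final) plus ATP (1.25 mM final); secreted IL-1B measured by AlphaLISA after 16 hr, decreased signal indicating inhibition.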
RORgamma inh: ROR gamma (mouse) transcription inhibition. P51450. hit rate 5.4% among 310,000. Drosophila S2 Gal4-RORgamma UAS-luciferase reporter, 20 h. Potency, µM (series often up to 53.6 µM), for the others: at the top dose activity change, negative = inhibition, most hits filed as inhibitors; note: potency is the fitted concentration of half-maximal effect; nearly all actives have a fitted effect of over 60% in size
Target sequence (P51450 whole entry, looked up, the tested form may be a part): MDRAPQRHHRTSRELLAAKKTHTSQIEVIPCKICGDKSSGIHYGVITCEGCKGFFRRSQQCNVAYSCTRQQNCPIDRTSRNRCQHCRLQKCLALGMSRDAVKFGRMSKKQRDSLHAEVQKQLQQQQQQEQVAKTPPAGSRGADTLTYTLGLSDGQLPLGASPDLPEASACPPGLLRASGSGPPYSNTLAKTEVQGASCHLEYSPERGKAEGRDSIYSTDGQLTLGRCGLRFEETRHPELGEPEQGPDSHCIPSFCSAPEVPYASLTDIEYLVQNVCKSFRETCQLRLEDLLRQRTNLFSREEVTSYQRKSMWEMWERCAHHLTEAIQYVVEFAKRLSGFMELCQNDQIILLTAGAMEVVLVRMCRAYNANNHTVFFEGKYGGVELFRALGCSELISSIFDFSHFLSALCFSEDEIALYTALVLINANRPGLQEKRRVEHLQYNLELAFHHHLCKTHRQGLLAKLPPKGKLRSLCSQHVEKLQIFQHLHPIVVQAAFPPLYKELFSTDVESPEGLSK
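A Gal4/UAS one-hybrid system in insect cells: metallothionein-promoter Gal4–ROR gamma fusion plus Photinus luciferase reporter. Copper sulfate 700 uM final, 20 hr ambient incubation, luminescent detection after 10 min with reagent.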
Gal4-VP16 FLuc: counter-screen for ROR gamma inhibitors: Gal4-VP16 reporter; Drosophila S2 Gal4-VP16 UAS-luciferase, luminescence, 20 h; hit rate 3.5% among 310,000; Potency, µM (titrated, usually from 53.6 µM), for inactives: at the highest dose activity, negative = inhibition, usual class: inhibitors;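 note: Gal4-VP16 expression switched on by copper sulfate through the metallothionein promoter; potency is the fitted concentration of half-maximal effect; nearly all actives have a fitted effect of over 50% in size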
Active calls of the source: *; i = inactive; ? = inconclusive; / = no result given; [ ] = dose if it differs, or a comment. Most compounds without a hit are left out; they make up all but 21% or so of the library. Unless noted, calls come from the whole dose curve; as a rule, active = well fitted curve in the direction sought with a large enough effect; inconclusive = small, poorly fitted or top-dose-only effect, or another doubt; inactive = no such curve, though single readings can be large; an effect the other way counts as inactive or inconclusive. % is set by controls: 0 for no effect and ±100 for the full control effect.

SMILES	ELG1 DNA repair	TDP1 cell CPT	DT40 TDP1 no CPT	IL-1B inflam inh	RORgamma inh	Gal4-VP16 FLuc
COc1ccc(C(=O)Nc2nnc(S(=O)(=O)N3CCN(c4ccc(C)cc4)CC3)s2)cc1	/	3%	-28%	/	/	/
Cc1nn(CC(=O)Nc2ccc3c(c2)OCCO3)c(C)c1[N+](=O)[O-]	5%	0%	-18%	19	/	/
CC1C/C(=C\c2cccnc2)C(=O)/C(=C/c2cccnc2)C1 (stereo not drawn)	2.1µM*	0.82µM*	0.73µM*	-101*	1.1µM*	0.63µM*
COCCNC(=O)Cn1c(=O)n(C)c2ccccc21	0%	1%	-7%	-24	4%	8%
COc1ccc(CNC(=O)CN2C(=O)CCn3nc(-c4ccccc4)cc32)c(OC)c1	/	-19%	-26%	/	/	/
CCOC(=O)C1(Cc2cccc(OC)c2)CCN(Cc2cccc3cnccc23)CC1	?	18µM*	?	-6	?	?
COc1cccc(N2CCN(C(=O)C3CCN(S(=O)(=O)c4cn(C)cn4)CC3)CC2)c1	/	-2%	-9%	/	/	/
Clc1ccc(-c2cnc3n2CCCCC3)cc1	?	15µM*	9.2µM*	?	5.6µM*	?
Cc1nn(C)c(C)c1/C=C(/C(=O)C(C)C)n1cncn1	12%	-1%	-2%	0	12%	12%
COC(=O)c1c(-c2ccc(Cl)cc2)noc1N1CCN(c2cccc(C(F)(F)F)c2)CC1	/	15µM*	23µM*	/	/	/
COc1ccccc1CCC(=O)Nc1ccc2c(c1)c(=O)n(C)n2C	/	?	-18%	0	/	/
CC1(OC(=O)CCc2ccccc2)C(=O)C=C2C=C(c3ccc(C#N)cc3)N(C3CCCC3)C=C2C1=O (stereo not drawn)	8%	23µM*	15µM*	13	27%	-7%
COC(=O)c1ccc2c(=O)n(Cc3ccc(C(=O)NCCCN4CCC(C)CC4)cc3)c(=S)[nH]c2c1	6%	21µM*	16µM*	-106*	?	?
COc1ccc(/C=C2/N=C(SCC(=O)Nc3cc(C)on3)N(c3ccccc3)C2=O)cc1	?	6%	9%	28	-18%	?
CC1CCCC(NC(=O)CCCn2c(=S)[nH]c3ccccc3c2=O)C1C (stereo not drawn)	?	-1%	-17%	44	10µM*	-10%[10 µM]
C#CCNC(=O)C[C@@H]1C[C@@]2(C(=O)OC)CCCCC=C2N(CCCCCCCC)C1=O	/	16µM*	23µM*	-13	/	/
CC(C)OCCCNC(=O)CCCn1c(SCC(=O)c2ccc(Br)cc2)nc2c(sc3ccccc32)c1=O	/	-13%	-23%	/	/	/
COc1ccc(-n2cc(-c3ccc(C)cc3)[n+]3c2SCC3)cc1	?	1.5µM*	1.3µM*	-94*	-22%	7.9µM*
CC1=Nn2c(nnc2-c2cc(-c3ccccc3)n[nH]2)SC1	5%	-14%	-19%	9	35%	-1%
CC(C)c1ccc(NC(=O)Cn2nnc(C(=O)NCc3cccs3)c2N)cc1	/	19%	17%	/	/	/
CCOc1ccc2nc(NC(=O)CS(=O)(=O)c3ccc(C)cc3)sc2c1	-7%	-14%	16µM*	17	31%	?
COc1ccccc1NS(=O)(=O)c1ccc(C(=O)NCC(c2ccccc2OC)N(C)C)cc1 (stereo not drawn)	12%	-11%	-13%	-23	27%	10%
COc1cc(C(O)c2nc(-c3cccc4cccnc34)cs2)ccc1F (stereo not drawn)	/	?	?	0	/	/
COc1cccc(NC(=O)CSc2nc3c(oc4ccccc43)c(=O)[nH]2)c1	?	-15%	23µM*	-1	2%	-1%
